# High-throughput results deposited in PubChem by several laboratories.
# A selection: hits, their analogues and other compounds. The true share with any hit is near 2%.
# Kir21 block: blocks the mouse Kir2.1 inward-rectifier potassium channel; P35561; HEK293-Kir2.1, FluxOR thallium flux fluorescence; active compounds read low; B-score at 10 µM; actives 0.85% (n = 310,000); AID 1672;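 active means fluorescence ratio B-score at or below minus 3 SD of library scores, with starting-brightness B-score within 2 SD, cut at about -4.2 in these data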;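 further: channel flux triggered by added potassium and thallium sulfate stimulus; B-score of peak minus minimum fluorescence over baseline after thallium stimulus; more negative B-score means stronger Kir2.1 block with less thallium influx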
# CHT allo act: human CHT allosteric activation | CHT-expressing cells, membrane potential dye, choline EC20; active compounds read high; LV-AA mutant CHT in HEK293 cells | B-score at 10 µM | actives 0.49% (n = 310,000) | AID 488977;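 active means initial fluorescence not abnormally high and integrated response B-score, plate-corrected, over 3 SD above library mean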
# Target sequence (Q9GZV3 whole entry, looked up): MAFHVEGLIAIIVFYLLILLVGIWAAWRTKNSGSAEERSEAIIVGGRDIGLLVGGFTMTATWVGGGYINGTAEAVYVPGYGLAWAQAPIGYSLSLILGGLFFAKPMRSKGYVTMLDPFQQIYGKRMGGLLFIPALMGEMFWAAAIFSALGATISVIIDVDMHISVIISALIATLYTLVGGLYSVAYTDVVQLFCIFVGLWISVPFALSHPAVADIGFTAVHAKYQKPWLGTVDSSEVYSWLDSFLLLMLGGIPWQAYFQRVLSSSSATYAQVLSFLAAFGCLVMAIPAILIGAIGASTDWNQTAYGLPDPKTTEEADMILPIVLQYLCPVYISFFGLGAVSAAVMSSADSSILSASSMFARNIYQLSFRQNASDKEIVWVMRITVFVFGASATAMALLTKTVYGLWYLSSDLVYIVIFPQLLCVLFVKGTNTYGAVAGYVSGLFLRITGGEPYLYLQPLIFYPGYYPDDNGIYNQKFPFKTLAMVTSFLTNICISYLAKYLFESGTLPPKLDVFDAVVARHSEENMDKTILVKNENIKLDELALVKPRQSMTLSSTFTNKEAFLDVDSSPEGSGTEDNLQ
# CHT inh: human CHT choline transport inhibition; B-score at 10 µM; actives 0.86% (n = 310,000); CHT-expressing cells, membrane potential dye, choline response; active compounds read low; AID 488975; Q9GZV3;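 active means B-score over 3 SD under the library average, and starting fluorescence ratio not unusually high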;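 further: choline stimulus applied at its EC90 after an EC20 pre-addition; B-score computed on integrated fluorescence ratio after choline addition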
# TAG inh: inhibitors of triacylglycerol accumulation. H9c2 cells, Nile Red lipid (TAG) fluorescence; cells loaded with 200 µM oleic acid. inhibition, % at 12.5 µM. actives 0.66% (n = 230,000);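 active means pattern-corrected inhibition of lipid staining of at least 50% with the nuclear-stain viability signal not falling by more than 50%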;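 further: 0% = DMSO wells and 100% = triacsin C control wells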
# Starred values were filed as active, the others as inactive; i = inactive; x = not tested or not shown.
SMILES,Kir21 block,CHT allo act,CHT inh,TAG inh
O=C(Nc1ccc(S(=O)(=O)Nc2nccs2)cc1)c1ccc(=O)[nH]c1,-2.1,i,i,x
CS(=O)(=O)c1nc(-c2ccc(Br)cc2)cc(-c2ccccc2)c1C#N,-1.7,i,i,79*
CCOC(=O)c1cccc(Nc2nc(-c3cccnc3)nc3ccccc23)c1,-0.02,i,i,53*
COc1ccccc1/C=N/NC(=O)C(C)Cn1cnc2ccccc21 (stereo unspecified),0.61,i,i,x
COc1ccc(S(=O)(=O)Nc2nc3ccccc3nc2Nc2cccc(C(=O)O)c2)cc1,-0.32,i,i,x
COc1cc(NC(=O)CCN2CC(C)OC(C)C2)cc(OC)c1 (stereo unspecified),1,i,i,x
Cc1cccc(NC(=S)N(CCCN2CCCC2)Cc2cccn2Cc2ccc(Cl)cc2)c1,-5.3*,i,i,7
Cc1cc2ccc3ccccc3c2cc1CN(C)C,-13*,i,i,24
Cc1ccc2c(c1)C1(C(=O)N2C)N2CC3(C)CN1CC(C)(C2)C3=O (stereo unspecified),0.48,i,i,x
CC(C)(c1ccccc1)c1ccc(OCC(O)CN2CCCC2)cc1 (stereo unspecified),-5.3*,i,i,x
CC(C)n1c(SCc2cc(=O)[nH]c3ccccc23)nc2c1c(=O)n(C)c(=O)n2C,-0.44,i,i,x
Cc1cc(C)cc(COc2ccc3c(C)c(CC(=O)O)c(=O)oc3c2C)c1,1.5,i,i,x
COc1cccc(-n2ccnc2SCC(=O)N2CCCc3ccccc32)c1,-7.5*,i,i,2
CC1CN(S(=O)(=O)c2cccc(C(F)(F)F)c2)CC(C)O1 (stereo unspecified),-4.4*,i,i,2
CCOCCN(C(=O)c1ccccc1Cl)c1cccc(C)c1C,-2,i,i,-30
Clc1ccc(Cl)c(OCCCCNCc2ccccc2)c1,-12*,i,i,-10
COc1cc(CNC(=O)Nc2nc(C(N)c3ccccc3)cs2)cc(OC)c1OC (stereo unspecified),x,x,x,23
O=C(CCNC(=O)c1ccc(Cl)cc1)Nc1ccccc1N1CCCCC1,-4.6*,i,i,18
CSc1ccc(Cl)c(C(=O)OCC(=O)N2CCOCC2)c1,-0.16,i,i,-3
CN(Cc1ccccc1)C(=O)C1CCCN(Cc2ccc(Cl)cc2)C1 (stereo unspecified),-4.2*,i,i,29
CCOc1ccc(C2=Nn3c(nnc3-c3ccccc3OC)SC2)cc1,-0.2,i,-5.3*,x
COc1ccc(C(O)c2nc(-c3cccc(CO)c3)cs2)cc1 (stereo unspecified),x,x,x,-25
CC(C)(C)c1cc[n+](C2=C([O-])c3ccccc3C(=O)/C2=N\S(=O)(=O)c2cccs2)cc1,-0.08,i,i,64*
COc1cccc(NC(=O)N2CCc3nc(Nc4cc(Cl)cc(Cl)c4)ncc3C2)c1,x,x,x,32
COc1cc(C(=O)NC2CCN(C)CC2)ccc1Nc1ncc2c(n1)N(C1CCCCC1)CCC(=O)N2C,x,x,x,96*
SMILES,Kir21 block,CHT allo act,CHT inh,TAG inh
CCC1CCCCN1S(=O)(=O)c1ccccc1[N+](=O)[O-] (stereo unspecified),-4.3*,i,i,1
CCOC(=O)C1CCN(CCCSc2ccc(C)cc2)CC1,1,i,i,-4
COc1ccc(-n2c(Cc3ccccc3)nnc2SCc2ccc([N+](=O)[O-])cc2)cc1,-0.19,i,i,-6
CCN(Cc1ccccc1)C(=O)CCc1nc(-c2ccc(C)cc2)no1,-6.7*,i,i,-7
Cc1cc(C)c2ccc(C)[n+]([O-])c2c1O,0.13,i,-20*,-1
[O-][N+](=Cc1ccccc1)CC1(O)CCCCC1,x,x,x,2
Cc1ccc(Cn2nc(C)c(C(=O)NCC(c3ccc(F)cc3)N3CCOCC3)c2Cl)cc1 (stereo unspecified),x,x,x,-7
O=C(CSc1ccc2ccccc2c1)N1CCN(c2ccc(O)cc2)CC1,-4.2*,i,i,7
O=C(Oc1ccc(C(=S)N2CCOCC2)cc1Cl)c1ccccc1F,-5.8*,i,i,x
O=C(Nc1cccnc1)c1cc(-c2ccccc2)on1,1.8,i,i,10
Cc1ccc(OCC(O)CN2CCC(Cc3ccccc3)CC2)c(C)c1 (stereo unspecified),-4.6*,i,i,x
COc1ccc(Nc2cc(C)c3ccc(O)cc3n2)cc1,-4.7*,i,i,-8
Cc1ccc(S(=O)(=O)Nc2ccc(O)c3cccnc23)cc1,-4.5*,i,i,x
Nc1ncnc(N)c1N=Nc1ccccc1,0.36,i,i,38
N#Cc1nc(-c2cccc3ccccc23)oc1NCCN1CCCCC1,-4.9*,i,i,29
Cc1cc(NC(=O)COc2ccc(C(C)(C)C)cc2)no1,0.47,x,x,x
Cc1cccc(Nc2ncnc(N)c2[N+](=O)[O-])n1,-0.37,i,i,3
COc1ccc(Br)cc1CN(C)CC(=O)NCCc1ccc(S(N)(=O)=O)cc1,-4.7*,i,i,x
CCCCn1c(=N)n(CC(O)c2ccccc2)c2ccccc21 (stereo unspecified),-3,i,i,16
CCC(C)n1c(=N)c(C#N)cc2c(=O)n3ccccc3nc21 (stereo unspecified),-0.03,i,i,-18
CC(=O)Nc1cc[n+](C(C)C(=O)c2ccc(Br)cc2)cc1 (stereo unspecified),-0.58,i,i,0
Cn1c(N=Nc2ccc(N3CCOCC3)cc2)[n+](C)c2ccccc21,2.5,x,x,51*
CCN(CC)CCC(=O)Nc1cccc2c1C(=O)c1ccccc1C2=O,-0.65,i,i,93*
Clc1ccccc1CSc1nncn1NC/C=C/c1ccccc1,-6.6*,i,i,x
O=c1nc(N/N=C/c2ccccn2)cn[nH]1,-1.1,i,i,x
SMILES,Kir21 block,CHT allo act,CHT inh,TAG inh
COc1cccc(-n2nc(C#N)c(Cl)cc2=O)c1,-4.6*,x,x,x
O=C(N/N=C/c1cccnc1)c1ccc([N+](=O)[O-])cc1Cl,-0.9,i,i,x
CC(C)c1ccc(NC(=O)Nc2nc(C(N)c3ccccc3)cs2)cc1 (stereo unspecified),x,x,x,36
Cc1cnc(NC(=O)c2cc(-c3ccccc3)nn2-c2ccccc2)s1,x,x,x,-4
CCOc1ccccc1O[C@H](c1ccccc1)[C@H]1CNCCO1,-4.1,i,i,12
Cc1ccc(OC(C)C(=O)N2CCCc3ccccc32)cc1 (stereo unspecified),-5.5*,i,i,x
COc1ccccc1N(CC(=O)NCCSCc1ccc(Cl)cc1)S(C)(=O)=O,1.2,i,i,x
Oc1cc(-c2ccncc2)cc2cccnc12,x,x,x,82
COc1ccc(C(=O)CC(=O)c2ccc(C(C)(C)C)cc2)cc1,x,x,x,10
